Hits are enriched below; roughly 11% of the tested compounds scored in any of these assays.
HTT ATP protect = qHTS Multiplex Assay to Identify Dual Action Probes in a Cell Model of Huntington: Cytoprotection (ATP) | AID 1471, 2008 | actives 0.14% (n = 230,000) | Potency, µM (top dose mostly 56.4 µM), without a hit: cytoprotection (ATP increase), hits mostly activators | PC12 HTT-Q103 induced, cytoprotection, ATP luminescence, 40 h; further: potency means the concentration at half of the fitted maximal effect; % of control where 0% means no effect; nearly all actives have a fitted effect of over 45% in size
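PC12 cells stably carrying ecdysone-inducible Htt exon 1 (Q103)–GFP were induced with 100 nM tebufenozide (final) alongside library compounds in a dose series. Cytoprotection was scored as retained ATP by ATPlite luminescence.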
ALDH1A1 inh = qHTS Assay for Inhibitors of Aldehyde Dehydrogenase 1 (ALDH1A1) | AID 1030, 2008 | Potency, µM (top dose mostly 75.3 µM), for the others: at the highest dose activity, negative = inhibition, hits mostly inhibitors | Aldehyde dehydrogenase 1A1 (Homo sapiens), P00352 | actives 7.3% (n = 220,000) | Purified ALDH1A1, NADH fluorescence, propionaldehyde substrate; active means well fitted inhibition curve with a large enough effect, not every such curve was filed as active; inconclusive means small, poorly fitted or top-dose-only effect, or another doubt; inactive means no such curve, though single readings can be large or run the other way;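 further: potency means the concentration at half of the fitted maximal effect; plate controls were no enzyme wells and a reference inhibitor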
HPGD block = qHTS Assay for Inhibitors of HPGD (15-Hydroxyprostaglandin Dehydrogenase). 15-hydroxyprostaglandin dehydrogenase [NAD(+)] (Homo sapiens), P15428. purified HPGD, NADH fluorescence kinetic, PGE2 substrate. Potency, µM, for the others: at the highest dose activity change, negative = inhibition, hits mostly inhibitors. actives 4.3% (n = 150,000). AID 894, 2007; active means well fitted inhibition curve with a large enough effect, not every such curve was filed as active; inconclusive means small, poorly fitted or top-dose-only effect, or another doubt; inactive means no such curve, though single readings can be large or run the other way; further: potency means the concentration at half of the fitted maximal effect; on the % scale 0 is the no-effect control and ±100 the full control effect
Target sequence (P15428 whole entry, looked up): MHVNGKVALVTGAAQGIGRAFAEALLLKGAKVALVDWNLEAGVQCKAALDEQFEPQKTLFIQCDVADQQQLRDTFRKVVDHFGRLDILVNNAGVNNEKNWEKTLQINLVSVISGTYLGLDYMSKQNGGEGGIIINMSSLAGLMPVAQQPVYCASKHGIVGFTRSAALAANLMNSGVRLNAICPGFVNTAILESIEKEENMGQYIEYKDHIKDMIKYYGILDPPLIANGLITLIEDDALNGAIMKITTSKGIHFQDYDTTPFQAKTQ
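20 nM HPGD preincubated 15 min at room temperature with compound in 50 mM Tris-HCl pH 8, 0.01% Tween 20. Started with 1 mM NAD+ and 30 uM prostaglandin E2; NADH fluorescence (360/450 nm) read 5 times over 30-s intervals, last minus first.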
GoLoco inh red = qHTS Assay for Inhibitors of RGS12 GoLoco Motif Activity (Red Fluorophore); actives 0.44% (n = 230,000); Potency, µM (top dose mostly 61.6 µM), inactives show top-dose activity, negative = inhibition, actives largely listed as inhibitors; Guanine nucleotide-binding protein G(i) subunit alpha-1 (Homo sapiens), P63096; AID 880, 2007; Gai1:RGS12 GoLoco peptide FP, rhodamine, 10 min; active means well fitted inhibition curve with a large enough effect, not every such curve was filed as active; inactive means no such curve, though single readings can be large or run the other way; further: potency means the concentration at half of the fitted maximal effect; on the % scale 0 is the no-effect control and ±100 the full control effect; nearly all actives have a fitted effect of over 30% in size
PNC inhibitor = High Content Assay for Compounds that inhibit the Assembly of the Perinucleolar Compartment; PC3M PTB-GFP, PNC prevalence imaging, 16 h; hits give low values; activity change (PNC), negative = inhibition, % at 10 µM; actives 3.1% (n = 140,000); AID 2417, 2010;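 active means readout at or below -70, meaning at least 70% loss of cells showing the perinucleolar compartment, a nuclear body marking cancer cells; inconclusive means readout between -30 and a set limit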;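 further: plate controls were DMSO wells for no effect and camptothecin positive control wells for full effect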
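Compounds are pinned in duplicate onto adhered PC3M cells stably expressing GFP-tagged PTB and incubated 16 h at 37 C. Cells are then fixed, nuclei stained with Hoechst, and PNC-positive cells counted.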
HttQ103 aggreg = qHTS Multiplex Assay to Identify Dual Action Probes in a Cell Model of Huntington: Aggregate Formation (GFP); PC12 HttQ103-GFP aggregates, Acumen cytometry, 40 h; Potency, µM (top dose mostly 46.1 µM), for the others: top-dose activity change, negative = inhibition, hits mostly inhibitors; actives 1.1% (n = 220,000); further: potency means the concentration at half of the fitted maximal effect; on the % scale 0 is the no-effect control and ±100 the full control effect; nearly all actives have a fitted effect of over 60% in size
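Aggregate formation scored by laser-scanning cytometer (488 excitation, 500–530 emission) in lysed PC12 cells expressing Q103-GFP after 100 nM tebufenozide induction; library tested in dose series, with ATPLite reagent added in the multiplex.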
* hit, by the source's call; ? = inconclusive; . = not tested or not shown; [ ] = remark or other dose. Unless noted, the call rests on the fitted dose curve; in most records, active means well fitted curve in the direction sought with a large enough effect; inconclusive means small, poorly fitted or top-dose-only effect, or another doubt; inactive means no such curve, though single readings can be large; an effect the other way counts as inactive or inconclusive.

SMILES	HTT ATP protect	ALDH1A1 inh	HPGD block	GoLoco inh red	PNC inhibitor	HttQ103 aggreg
CCN1C(=C2C(=O)c3ccccc3C2=O)C=Cc2ccccc21	-12%	1%	-22%	8%	-10	-19%[9.22 µM]
Cc1ccc(C)c(CSc2nc3[nH]ncc3c(=O)[nH]2)c1	-21%[10 µM]	12%	.	-5%	.	-25%
O=C(Oc1ccc2c(c1)OCO2)c1ccc(F)cc1Cl	6%[10 µM]	-11%	?	-8%	-109*	-2%[9.22 µM]
COc1ccc(-c2nnc(SCC(=O)c3ccc(C)o3)o2)cc1	17%[10 µM]	-3%	?	2%	-119*	-24%
COc1cc(NC(=O)c2cc3nc(C)cc(C)n3n2)c(OC)cc1Cl	14µM*	?	?	16%	?	.
Cc1ccc(NCc2nnc(SCC(=O)Nc3ccccc3)n2CC2CCCO2)c(C)c1 (stereo not drawn)	-1%[10 µM]	7.9µM*	-8%	-7%	?	-6%
COc1ccc(CCNCc2ccc(OCc3ccc(Cl)nc3)c(OC)c2)cc1OC	-21%	2%	-6%	7%	2	3%
CCOC(=O)C1CCCN(c2c(C(=O)c3ccccc3)cnc3ccc(OC)cc23)C1 (stereo not drawn)	-17%	?	.	-1%	.	1%
Cc1cc(C)c2nc(-c3ccccn3)cc(C(=O)n3cccn3)c2c1	-10%[10 µM]	?	.	20%	.	9%
CCOC(=O)C1CCN(C(=O)c2cc3cc4cc(OC)ccc4nc3o2)CC1	17%[10 µM]	?	?	8%	4	1%
N[C@H](CCCC(=O)O)C(=O)O	-16%[1.9 µM]	.	.	.	.	.
O=C(O)CCCCCN1C(=O)/C(=C\c2ccncc2)SC1=S	13%[10 µM]	-3%	-22%	1%	-90*	-32%
O=C(O)c1ccccc1C(=O)N(Cc1ccccc1)Cc1ccccc1	-50%	4%	-7%	6%	15	6%
CC(=O)c1ccc(Sc2ccccc2)cc1	-1%[10 µM]	?	?	0%	?	-2%
COCc1cc(C)nc2sc(C(=O)N3CCCCC3)c(N)c12	-6%	18µM*	0.25µM*	-16%	?	-10%
CN(C)CCN(C(=O)c1ccc(N2C(=O)CCC2=O)cc1)c1nc2cc3c(cc2s1)OCO3	-20%	20µM*	.	-7%	.	-13%
CC(=O)C1=C(c2ccccc2)NC(=S)NC1c1ccc(O)c(O)c1 (stereo not drawn)	.	?	.	0%	.	?
CC(CO)(CO)N=Cc1cc(I)cc(I)c1O	-10%[10 µM]	-12%[13.5 µM]	-9%	0%[14.2 µM]	.	.
COc1cc(NC(=O)c2cc(C(C)C)on2)c(OC)cc1Cl	-7%	7.9µM*	?	2%	?	-11%
COc1ccccc1NC(C)C(=O)Nc1ccc(C(C)=O)cc1 (stereo not drawn)	.	?	-17%	9%	-22	6%
CCOc1ccc(Nc2nnc(Cc3ccc(OC)cc3)c(=O)[nH]2)cc1	10%	2%	.	4%	.	12%

Screening results: PubChem BioAssay, National Center for Advancing Translational Sciences (NCATS)
